Screens deposited in PubChem by Broad Institute.
aSyn 5UTR act: Activators via SNCA 5'UTR binding, MLPCN; alpha-synuclein 5'UTR reporter, activators screen; activity score, % (tested at 7.5 µM), hits read low; actives 7.1% (n = 300,000); AID 1814; in the data active = activity score below about -60%
* hit, by the source's call. Not all results are given here.

SMILES	aSyn 5UTR act
Cc1cccc(OCC(=O)Nc2ccc(NC(=O)c3ccco3)cc2)c1	-67*
CC(C)n1nnnc1SCC(=O)c1ccc2c(c1)OCCO2	-145*
COc1ccccc1OCc1nc2ccccc2[nH]1	-70*
Cc1ccc(C(=O)/C=C/Nc2ccccc2C(N)=O)o1	-200*
O=C(N/N=C/c1cccs1)c1n[nH]c2c1CCC2	68
Cc1cc(C)c2sc(NNC(=O)c3ccc(S(=O)(=O)N4CCc5ccccc5C4)cc3)nc2c1	77
Cc1ccccc1Nc1ncnc2c1cnn2-c1ccccc1	-112*
CCOC(=S)NC(=O)c1sc2ccccc2c1Cl	-84*
Nc1nccc(-c2ccc(-n3cnc4ccccc43)cc2)n1	-63*
COC(=O)c1cc2c(s1)-c1ccc(OC)cc1CC2	-212*
COC(=O)c1sccc1-c1ccc(C(=O)Nc2ccccc2)o1	-115*
COc1ccc(NC(=O)/C(Cl)=C(/Cl)S(=O)Cc2ccccc2)cn1 (stereo not given)	121
Cc1oc2c(c1C(=O)O)C(=O)c1ccccc1C2=O	-62*
COc1ccc(NC(=O)c2cc3ccc(O)cc3o/c2=N\O)cc1	-155*
O=C(COc1ccc(F)cc1Br)N1CCc2ccccc21	-86*
Cc1ccc(-c2cc(-c3ccccc3[N+](=O)[O-])[nH]n2)c(O)c1	-343*
Cc1ccc(O)c(C=Nc2cc(C)ccc2O)c1	-92*
Cc1cc(N2CCN(c3ccc([N+](=O)[O-])c4cccnc34)CC2)c2ccccc2n1	84
N/C(=N\OC(=O)COc1ccccc1)c1ccc(Cl)cc1	-67*
O=C(CCC1CCCCC1)Nc1ccccc1O	-163*
O=C(Cn1cc(C(F)(F)F)ccc1=O)NCc1ccc(F)cc1	-75*
O=C(c1cc(-c2ccc3c(c2)OCO3)on1)N1CCN(c2ccccc2)CC1	-245*
Cn1c(SCc2nc3ccccc3s2)nnc1-c1cccs1	-67*
Cc1cccc(-n2ncc3c(Nc4ccc(F)cc4)ncnc32)c1	-108*
Cc1cc(C)nc(N/N=C/c2ccccc2OCc2ccc(Br)cc2)n1	-144*
SMILES	aSyn 5UTR act
O=[N+]([O-])c1ccccc1N/N=C/c1ccccc1	-231*
COc1ccc(CNC(=O)Nc2ccccc2)cc1	-114*
CC(C)(C)S(=O)(=O)Cc1nc(-c2ccc(Cl)c(Cl)c2)cs1	-67*
CCc1n[nH]c(=S)n1/N=C/c1c(C)nn(-c2ccccc2)c1Cl	106
CCC1C(=O)n2nc(-c3ccccc3)cc2N=C1C (stereo not given)	-143*
O=C(Nc1ccccc1)N(CCCN1CCOCC1)Cc1ccccc1F	-84*
CC(=O)OCCCN1c2ccccc2Nc2nnc(-c3ccccc3)cc21	-155*
COc1ccc2oc(C(=O)Nc3nc4ccccc4[nH]3)c(C)c2c1	-102*
O=Cc1cc(-c2ccccc2)[nH]c1-c1ccccc1	-64*
O=C(O)c1ccc(N/N=C/c2ccc(OC(=O)c3ccccc3Cl)cc2)cc1	57
O=C(Nc1ccc(F)cc1)N1CCc2ccccc2C1	-203*
N/C(=N\OC(=O)Nc1ccc(Cl)cc1)c1ncc(C(F)(F)F)cc1Cl	-73*
COc1ccc2c(=O)c(C(=O)NCCc3ccccc3)c[nH]c2c1	-169*
CCCCCCC#Cc1ccc2c(c1)COc1c3ccccc3nn1-2	-141*
O=C(Nc1ccc2ccccc2c1)c1cccc(F)c1	-117*
COc1ccc(-c2ccc(SCC(=O)Nc3nnc(C)s3)nn2)cc1	-87*
Cc1ccc(NC(=O)C2COc3ccccc3O2)cc1C (stereo not given)	-171*
CC1CCC(NC(=O)N(CCCl)N=O)CC1 (stereo not given)	-138*
c1ccc2nc(SCc3cn4ccccc4n3)cnc2c1	-66*
CCOc1cc(/C=N/O)ccc1OCc1ccc(C)cc1	-68*
CSc1ccc(-c2sc(Nc3ccccc3)n[n+]2-c2ccc(F)cc2)cc1	-143*
O=C(Cc1ccccc1)N/N=C/c1cc(Br)c(Br)o1	-68*
Cc1ccc2nc(-c3ccc(N)cc3)sc2c1	90
COc1cc(SC)ccc1C(=O)NCCOc1ccc(F)cc1	-150*
COC(=O)N/N=C\c1ccc(-c2cc(Cl)c(Cl)cc2Cl)o1	54
SMILES	aSyn 5UTR act
COC(=O)c1cnc(SCc2ccc(C)cc2)n1C	-81*
CC1=C([N+](=O)[O-])C(c2ccccc2)C2=C(N1)c1ccccc1C2=O (stereo not given)	113
COc1cc(C)ccc1OCCCOc1ccccc1Br	-149*
CCNc1oc(/C=C/c2ccc(OCC)cc2)nc1C#N	-188*
Oc1ccc(-c2csc(Nc3ncccn3)n2)cc1O	-178*
CN(C)C=NC(=O)c1cc(C(=O)c2ccc(C(C)(C)C)cc2)c[nH]1	-87*
O=C(COc1ccc2c(c1)OCO2)Nc1ccccc1F	-98*
O=C1c2ccccc2S(=O)(=O)c2cc(N3CCOCC3)ccc21	76
O=C1OC(c2ccccc2)/C(=C(/O)c2ccccc2)C1=O (stereo not given)	-64*
Brc1ccc(-c2noc(CCc3ccccc3)n2)o1	-119*
O=C(NCCn1cc(SCc2ccccc2F)c2ccccc21)c1c(F)cccc1F	-62*
Cc1cc(C)n(-c2ccc(C(=O)Nc3ccc4c(c3)OCO4)cc2)n1	-173*
O=C(/C=C\c1ccccc1)Nc1ccc(NC(=O)c2ccco2)cc1	-67*
O=C(CSc1ccc(F)cc1)Nc1ccc(C2SCCS2)cc1	-155*
Cc1cc2n(n1)SC(Nc1ccc(F)c(Cl)c1)N2 (stereo not given)	-77*
O=[N+]([O-])c1cc2c(cc1/C=N/Nc1nc(Nc3ccccc3)nc(N3CCCCC3)n1)OCO2	-63*
CCCn1cnc2cc(NC(=O)c3cccs3)ccc21	-113*
COc1cccc(Cn2c(=O)sc3ccccc3c2=O)c1	-79*
CCOC(=O)c1cc(C(=O)Nc2ccc(C)c(F)c2)nn1C	-224*
CC1Cc2ccccc2N1c1ncnc(N)c1[N+](=O)[O-] (stereo not given)	69
CCCC(=O)N(C)c1nnc(-c2ccc(OC)cc2)s1	-129*
COc1cccc(CNC(=O)CCC2CCCN(C(=O)c3cc4ccccc4o3)C2)c1 (stereo not given)	-78*
C=CCn1cccc(C(=O)Nc2ccc(OC)c(Cl)c2)c1=O	-84*
CCOC(=O)c1sc2nc(NC(=O)C(C)(C)C)sc2c1C	-135*
COc1ccccc1-c1noc(-c2ccccc2)n1	-126*
SMILES	aSyn 5UTR act
O=C(Nc1ccc(Cl)cc1)Nc1ccccc1Sc1ncc([N+](=O)[O-])s1	-90*
Cc1nc2ccc(C(=O)c3ccccc3)cc2[nH]1	-95*
c1ccc(-c2csc(-c3cccnc3)n2)cc1	-78*
COc1ccc(C2C(C(=O)Nc3cc(OC)c(OC)c(OC)c3)c3ccccc3C(=O)N2C)cc1 (stereo not given)	98
CCOC(=O)C1(Cc2ccccc2C)CCCN(C(=O)c2sccc2C)C1 (stereo not given)	-70*
Cc1cc(C)c(C)c(N=Nc2nc3ccccc3n2C)c1C	-75*
c1ccc2sc(NC3=NCN(CC4CCCO4)CN3)nc2c1 (stereo not given)	-86*
O=c1c2ccccc2ncn1CCCOc1ccccc1[N+](=O)[O-]	-150*
Brc1ccc(-c2nc(-c3cccnc3)no2)o1	-164*
O=C(N/N=C1/CC2C=CCC12)c1ccc(Br)o1 (stereo not given)	-83*
Cc1[nH]n(-c2ccccc2)c(=O)c1N=Nc1ccccc1	-182*
